Among the data in PubChem BioAssay (NCATS) are activity change, negative = inhibition and Potency values, retold here.

Values joined by “and” are separate entries in the source; they are usually repeats but may differ in a detail not shown here. Identical values can stand only once. Inconclusive results are not listed. Where a structure was tested more than once in an assay, its records may differ in their call. Active and inactive are the calls of the source. Unless noted, calls follow the shape of the dose curve; as a rule, active = well fitted curve in either direction with a large enough effect (not every such curve was filed as active); inconclusive = small, poorly fitted or top-dose-only effect, or another doubt; inactive = flat fitted curve, though single readings scatter. Bounds are passed on as bounds.

The nature of test [1]: AP1 Signaling Pathway (AID 357).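 Also: ME-180 reporter cells stimulated with EGF at its EC50 level; % is scaled to controls: 0 for no effect and ±100 for the full control effect.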 As to conditions: ME-180 (cervical carcinoma) AP-1-bla reporter, EGF-induced, beta-lactamase ratio, 5 h; at 38 µM (top of the series) unless noted. The procedure, abridged: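 Modulation of EGF-driven AP-1 transcription was assessed with a beta-lactamase reporter in ME-180 cells. Compound and EC50 EGF were co-incubated 5 hours at 37 °C before 2.5-hour CCF4 loading at room temperature and dual-emission reading.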

Test [2] concerns the target Cytochrome P450 1A2 (Homo sapiens) (UniProt P05177). Briefly: p450-cyp1a2 (AID 410; calls by dose curve; also: potency is read from the fitted curve at half-maximal effect;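 as to activity change, negative = inhibition: -100% = full effect of reference inhibitor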). The procedure, abridged:
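20nM CYP1A2, 100uM Luciferin-ME (=Km), 100mM KPO4; cpd 10 min RT; +NADPH regen, 60 min RT; stop/detect 20 min; luminescence. Normalized to furafylline 57 uM = full inhibition.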

Test [3] is described as follows: NFAT Signaling Pathway (AID 444).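 Also: carbachol stimulus at about its EC50 of 1 µM final; % is scaled to controls: 0 for no effect and ±100 for the full control effect.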 To be noted: Jurkat NFAT-bla M1, carbachol, beta-lactamase ratio, 5 h; at 38 µM (top of the series) unless noted. The procedure, abridged: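 Jurkat cells carrying an NFAT-driven β-lactamase reporter and co-transfected muscarinic M1 receptor were treated with compound plus carbachol (1 uM final, an EC50 level) for 5 h at 37 °C. CCF4 loading followed for 1 h at RT; 460/530 nm ratio gave %activity.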

The nature of test [4]: Cell Viability - BJ (AID 421; calls by dose curve;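 also: potency is read from the fitted curve at half-maximal effect; cells exposed to compound for 40 hours at 37 °C before readout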). As to conditions: BJ fibroblast viability, qHTS. The method, boiled down:
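Luminescent ATP signal (CellTiter-Glo, 20 min at room temperature) served as the read-out of viable BJ cells after 40 hours of compound treatment. Responses were scaled between DMSO and 100 uM tamoxifen, and AC50 values were obtained by Hill modeling.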
For orientation: qHTS replaces the single test concentration by a dilution series.

Test [5] in a line: Cell Viability - Jurkat (AID 426;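 active = dose-dependent loss of cell ATP signal giving a full or clear fitted curve, ranked by lower potency value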;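 also: potency is read from the fitted curve at half-maximal effect; cells exposed to compound for 40 hours at 37 °C before ATP read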). As to conditions: qHTS. The method, boiled down:
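Luminescent ATP read-out (CellTiter-Glo, 20 min at room temperature) after 40 hr compound exposure at 37 °C of Jurkat E6-1 cells, 5000/well. Decreased ATP taken as cytotoxicity; AC50 from standard Hill equation.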

The nature of test [6]: Cell Viability - Hek293 (AID 427;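 active = compounds whose dose-response curve shows a full or clear partial loss of cell viability, called from curve shape rather than a numeric limit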;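 also: potency is read from the fitted curve at half-maximal effect; cells exposed to compound for 40 hours at 37 °C before reading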). As to conditions: qHTS. The procedure, abridged:
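Luminescent ATP read-out (CellTiter-Glo, 20 min RT) after 40 hr compound exposure at 37 °C in complete medium. Signal normalized to DMSO (basal) and 100 uM tamoxifen (100% inhibition); concentration-response fitted with the standard Hill equation to give AC50.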

Test [7] is described as follows: Cell Viability - HepG2 (AID 433; calls by dose curve;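 also: potency is read from the fitted curve at half-maximal effect; potency for ATP loss meaning cytotoxicity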). As to conditions: qHTS. The procedure, abridged: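 Cytotoxicity read as ATP loss (CellTiter-Glo luminescence) after 40 hr compound exposure of HepG2, 1500 cells/well, 37 °C. AC50 by Hill equation; 0% set by DMSO, 100% inhibition by 100 uM tamoxifen.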
A short description of test [8]: Cell Viability - MRC5 (AID 434; calls by dose curve;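 also: potency is read from the fitted curve at half-maximal effect; cells exposed to compound for 40 hours at 37 °C; potency reflects cytotoxicity seen as loss of intracellular ATP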). To be noted: MRC5 lung fibroblast viability, qHTS. The method, boiled down: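 Decrease in intracellular ATP, quantified by luciferase light output, reflects compound toxicity toward MRC5 cells exposed for 40 hr in complete culture medium. Concentration-response curves, scaled between DMSO and 100 uM tamoxifen, gave AC50 values.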
A short description of test [9]: Cell Viability - SK-N-SH (AID 435; calls by dose curve; also: potency is read from the fitted curve at half-maximal effect). As to conditions: SK-N-SH neuroblastoma cell viability qHTS. The procedure, abridged:
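qHTS cytotoxicity: CellTiter-Glo ATP luminescence after 40 h compound exposure of human neuroblastoma SK-N-SH cells at 37 °C. AC50 derived by Hill-equation fitting, with DMSO as basal and 100 uM tamoxifen as full inhibition.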

Sequence of Cytochrome P450 1A2 (Homo sapiens) (P05177 whole entry, looked up): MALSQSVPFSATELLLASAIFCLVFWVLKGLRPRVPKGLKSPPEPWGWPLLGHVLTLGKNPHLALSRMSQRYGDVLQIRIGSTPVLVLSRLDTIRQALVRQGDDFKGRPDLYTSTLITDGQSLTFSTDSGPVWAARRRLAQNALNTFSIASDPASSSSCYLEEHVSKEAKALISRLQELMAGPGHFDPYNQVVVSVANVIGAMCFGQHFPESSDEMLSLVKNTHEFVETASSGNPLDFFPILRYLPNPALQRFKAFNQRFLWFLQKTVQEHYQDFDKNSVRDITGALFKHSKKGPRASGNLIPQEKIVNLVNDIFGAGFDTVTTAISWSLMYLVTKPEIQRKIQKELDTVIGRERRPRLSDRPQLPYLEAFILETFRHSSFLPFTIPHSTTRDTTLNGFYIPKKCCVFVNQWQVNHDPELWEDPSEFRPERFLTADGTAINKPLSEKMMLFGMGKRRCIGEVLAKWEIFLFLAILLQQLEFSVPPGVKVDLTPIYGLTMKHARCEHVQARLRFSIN

On to `O=C(O)/C(=C/c1c(C(=O)O)[nH]c2cc(Cl)cc(Cl)c12)c1ccccc1`, for which the activity change, negative = inhibition in test [1] is 1.71% (inactive). The Potency in test [2] is 12.6 µM (active).

For `NS(=O)(=O)c1cccc2c1c([N+](=O)[O-])cc1nc(O)c(O)nc12`, the activity change, negative = inhibition in [1] was 7.91% (inactive). Moreover, the Potency in [2] is 25.1 µM (active) and inactive.

Turning to `NCCCNCCCCNCCCN`, the activity change, negative = inhibition in [1] is 11.4% (inactive). The Potency entry in [2] is “inactive and 15.8 µM (active)”.

In the case of `O=[N+]([O-])c1cccc2c(Br)[nH]nc12`, the activity change, negative = inhibition in test [1] was 1.06% (inactive). The Potency in [2] was 794 nM (active) and 126 nM (active).

On to `Nc1ccc2c3c(cccc13)C(=O)NC2=O`, for which the activity change, negative = inhibition in test [1] was -5.58% (inactive). Besides, the Potency in test [2] was 1 µM (active).

For `CCCOC(=O)c1c(-c2ccccc2)nc(CC)c(C(=O)SCC)c1CCC`, the activity change, negative = inhibition in test [1] was 2.66% (inactive). The Potency in test [2] is 10 µM (active).

For `O=C(O)C1=CCNCC1`, the activity change, negative = inhibition in test [1] was -4.73% (inactive); in test [3] it was -0.658% (inactive). The Potency result in [2] was “inactive”.

For `CCN1C(=O)C=CC1=O`, the results for the activity change, negative = inhibition in [1] and in test [3] were -2.69% (inactive) and 4.62% (inactive), respectively. Further, in test [2], the Potency result was “inactive”.

Regarding `NC(N)=NC(N)=Nc1cccc(Cl)c1`, in [1], the activity change, negative = inhibition is -8.78% (inactive). Further, the Potency entry in test [2] was “inactive”.

As to `CCCc1c(OCCCOc2ccc(OCC(=O)O)cc2)ccc(C(C)=O)c1O`, the activity change, negative = inhibition is -9.01% (inactive) in test [1] and -26.4% (inactive) in test [3]. The Potency in test [2] is 31.6 µM (active).

`O=C(O)Cc1c[nH]c2ccc(O)cc12`: the activity change, negative = inhibition in test [1] is 21.9% (inactive); in test [3] it was 6.87% (inactive). Also, the Potency result in test [2] is “inactive”.

As for `CNc1cc(NS(=O)(=O)c2ccc(N)cc2)nc(NC)n1`, the activity change, negative = inhibition in [1] was 4.35% (inactive); in test [3] it was 3.2% (inactive). Also, the Potency result in [2] was “inactive”.

For the compound `CCC(=O)N1CCN(C(=O)c2ccccc2)CC1`, the activity change, negative = inhibition in test [1] is -5.7% (inactive); in [3], 3.73% (inactive). Besides, in test [2], the Potency result was “inactive”.

For `CCCCCCCCCCCCCCC[C@H](O)[C@H](N)CO`, the activity change, negative = inhibition in [1] was 5.73% (inactive); in test [3] it was 0.212% (inactive). In [2], the Potency entry was “inactive”.

In the case of `N=C(N)SCCc1cnc[nH]1`, the activity change, negative = inhibition in test [1] was 5.57% (inactive); in test [3], -4.42% (inactive). The Potency result in test [2] was “inactive”.

Turning to `O=C(O)C1=CCCNC1`, the results for the activity change, negative = inhibition in test [1] and in test [3] were -0.308% (inactive) and 3.92% (inactive), respectively. Further, in [2], the Potency entry is “inactive”.

Turning to `COc1cc(CC(=O)O)ccc1O`, the results for the activity change, negative = inhibition in test [1] and in test [3] were 8.32% (inactive) and 6.22% (inactive), respectively. The Potency result in [2] is “inactive”.

Regarding `Cc1nc2c(OCc3ccccc3)cccn2c1CC#N`, the activity change, negative = inhibition in test [1] is -13% (inactive); in test [3] it was 4.14% (inactive). For the same compound, the Potency in test [2] is 2 µM (active) and 398 nM (active).

Regarding `CC(=O)C(C)=O`, the activity change, negative = inhibition in test [1] is -3.27% (inactive); in [3], 3.23% (inactive). Also, the Potency result in test [2] was “inactive”. Also, the Potency in test [4], in [5], in [6], in [7], in test [8] and in test [9] was > 92 µM (inactive) throughout.

Regarding `Nn1nnc2ccccc21`, the activity change, negative = inhibition in test [1] was 1.19% (inactive); in test [3], 4.59% (inactive). Further, the Potency in [2] was 12.6 µM (active).

For `NC(=O)c1ccccc1`, the activity change, negative = inhibition in test [1] is -2.04% (inactive). For the same compound, in test [2], the Potency result was “inactive”. Besides, the Potency in [4], in test [5], in test [6], in test [7], in test [8] and in test [9] was > 92 µM (inactive) each time.

For `COCc1nc2c([nH]1)c(=O)n(C)c(=O)n2CC(C)C`, the figures for the activity change, negative = inhibition in test [1] and in test [3] were 1.03% (inactive) and 9.41% (inactive), respectively. The Potency in [2] is 12.6 µM (active).

In the case of `O=C(O)c1ccccc1Nc1ccccc1`, the activity change, negative = inhibition in test [1] was 4.51% (inactive); in test [3], 6% (inactive). Besides, the Potency in test [2] is 15.8 µM (active).

On to `N[C@H](C(=O)O)c1cc(O)cc(O)c1`, for which the results for the activity change, negative = inhibition in [1] and in [3] were 7.53% (inactive) and -1.35% (inactive), respectively. Further, the Potency result in test [2] is “inactive and 31.6 µM (active)”.

For `Nc1nc2ccc(Cl)cc2c2nc(-c3ccco3)nn12`, in [1], the activity change, negative = inhibition was -6.92% (inactive). In addition, the Potency in [2] was 631 nM (active) and 63.1 nM (active).

With `Nc1ccc(N2C(=O)c3ccccc3C2=O)c(Cl)c1`, the activity change, negative = inhibition in test [1] was -5.66% (inactive). In test [2], the Potency entry is “inactive”.

With `CCN(CC)CCCCCCCCOC(=O)c1cc(OC)c(OC)c(OC)c1`, the activity change, negative = inhibition in test [1] is 20.2% (inactive); in test [3], -83.6% (active). Besides, the Potency entry in [2] was “inactive”.

As for `O=C(O)c1cc(=O)cc(C(=O)O)[nH]1`, the activity change, negative = inhibition is -11.2% (inactive) in test [1] and -5.4% (inactive) in test [3]. Moreover, in [2], the Potency result is “inactive”.

In the case of `Nc1ncnc2c1ncn2C1CCCC1`, the figures for the activity change, negative = inhibition in test [1] and in test [3] were -12.9% (inactive) and 11.8% (inactive), respectively. Also, in test [2], the Potency was 20 µM (active).

As to `NC(=O)CNCCC(c1ccccc1)c1ccccc1`, the activity change, negative = inhibition in test [1] is -7.75% (inactive). The Potency entry in test [2] was “inactive”.

With `C[C@H](O)C(=O)C1=Nc2c(nc(N)[nH]c2=O)NC1`, the values for the activity change, negative = inhibition in test [1] and in [3] were 12.2% (inactive) and -2.7% (inactive), respectively. Moreover, in [2], the Potency entry was “inactive”.

Consider `O=S(=O)(c1cccc2c(Cl)cccc12)N1CCCNCC1`, for which the activity change, negative = inhibition was -0.881% (inactive) in [1] and 3.5% (inactive) in [3]. Besides, the Potency in test [2] is 15.8 µM (active).

Regarding `Cc1cccc(C(=O)NCN2CCN(c3ccccc3C#N)CC2)c1`, the activity change, negative = inhibition in [1] is -12.1% (inactive); in test [3], -27.4% (inactive). For the same compound, the Potency in [2] was 15.8 µM (active) and 20 µM (active).

In the case of `CC[N+](CC)(CC)CC(=O)Nc1c(C)cccc1C`, the results for the activity change, negative = inhibition in test [1] and in test [3] were 6.05% (inactive) and -27.1% (inactive), respectively. In addition, the Potency result in test [2] is “inactive and 31.6 µM (active)”.
